# Data published in PubChem BioAssay (EPA / NIEHS).
# Several values for one entry are separate records, joined by “and”; a condition that tells them apart may be missing. Identical values can stand only once. A structure can be active in one record and inactive in another. Activity calls are given as the source filed them. The calls were made as follows: active = hit-call score of the fitted dose curve at least 0.9, where 1 is the maximum; inactive = score below 0.9.
# Tests used:
# [1] = BSK_BF4T_SRB: Viability Assessment in the BioMAP Diversity Plus: BF4T Assay (AID 2284274); conditions: primary human bronchial epithelial cells with fibroblasts;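 as to AC50: total cell protein by sulforhodamine B staining as a cytotoxicity measure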
# How it was run: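 Co-culture of human bronchial epithelial cells and dermal fibroblasts (BioMAP BF4T) exposed 24 h. Total protein by sulforhodamine B staining (0.1% SRB after 10% TCA fixation, 560 nm) in parallel cultures; fitted vs DMSO.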
# [2] = read-out: urokinase Plasminogen Activator (uPA), PLAU (gene 5328); assay: BSK_BF4T_uPA: BioMAP Diversity Plus: BF4T Assay for urokinase Plasminogen Activator (uPA) Biomarker Activity (AID 2284275); conditions: primary human bronchial epithelial cells with fibroblasts
# How it was run: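 Co-culture of human bronchial epithelial cells and dermal fibroblasts; uPA quantified by ELISA 24 hours after dosing, fitted relative to DMSO. Parallel SRB total-protein staining assessed overt cytotoxicity.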
# [3] = read-out: Interleukin-8 (IL8), CXCL8 (gene 3576); assay: BSK_IMphg_IL8: BioMAP Diversity Plus: IMphg Assay for Interleukin-8 (IL8) Biomarker Activity (AID 2284277); conditions: primary human endothelial cells with macrophages
# How it was run: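 Co-culture of human venular endothelial cells and macrophages exposed to chemicals for 24 h; IL-8 quantified by ELISA and compared against the DMSO baseline, with SRB total-protein staining in parallel cultures for cytotoxicity.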
# [4] = read-out: Intercellular Adhesion Molecule 1 (ICAM1), ICAM1 (gene 3383); assay: BSK_BE3C_ICAM1: BioMAP Diversity Plus: BE3C Assay for Intercellular Adhesion Molecule 1 (ICAM1) Biomarker Activity (AID 2284278); conditions: primary human bronchial epithelial cells;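 as to outcome: cell-surface ICAM-1 protein level quantified by ELISA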
# How it was run: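 Human primary bronchial epithelial cultures; compound added; 24 h incubation; cell-surface ICAM-1 measured by ELISA; signal increase fitted relative to DMSO negative control.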
# [5] = read-out: Interferon-inducible T-cell alpha chemoattractant (ITAC), CXCL11 (gene 6373); assay: BSK_BE3C_ITAC: BioMAP Diversity Plus: BE3C Assay for Interferon-inducible T-cell alpha chemoattractant (ITAC) Biomarker Activity (AID 2284279); conditions: primary human bronchial epithelial cells
# How it was run: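 ELISA read-out of I-TAC after 24 h chemical dosing of human lung primary bronchial epithelial cells; gain-of-signal fit vs DMSO baseline. Parallel SRB total-protein staining (0.1% SRB, 10% TCA fixation, 560 nm) assessed cytotoxicity.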
# [6] = read-out: Interleukin-8 (IL8), CXCL8 (gene 3576); assay: BSK_BE3C_IL8: BioMAP Diversity Plus: BE3C Assay for Interleukin-8 (IL8) Biomarker Activity (AID 2284280); conditions: primary human bronchial epithelial cells
# How it was run: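 ELISA read-out of IL-8 in human lung bronchial epithelial primary cell cultures, 24 h post-dosing; endpoint analysed as signal increase relative to DMSO baseline.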
# [7] = read-out: Epidermal growth factor receptor (EGFR), EGFR (gene 1956); assay: BSK_BE3C_EGFR: BioMAP Diversity Plus: BE3C Assay for Epidermal growth factor receptor (EGFR) Biomarker Activity (AID 2284281); conditions: primary human bronchial epithelial cells
# How it was run: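 Primary human lung bronchial epithelial cells; compound, 24 h; EGFR measured by ELISA; positive-direction fit vs DMSO baseline.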
# [8] = read-out: KRT18 (gene 3875); assay: BSK_BE3C_Keratin818: BioMAP Diversity Plus: BE3C Assay for Keratin 818 Biomarker Activity (AID 2284282); conditions: primary human bronchial epithelial cells
# How it was run: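 Chemicals are added to human lung bronchial epithelial primary cells (BE3C system) and incubated 24 h. Keratin 8/18 is then measured by ELISA, with parallel SRB total-protein staining gauging overt cytotoxicity.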
# [9] = read-out: Plasminogen activator inhibitor-1 (PAI1), SERPINE1 (gene 5054); assay: BSK_CASM3C_PAI1: BioMAP Diversity Plus: CASM3C Assay for Plasminogen activator inhibitor-1 (PAI1) Biomarker Activity (AID 2284284); conditions: primary human coronary artery smooth muscle cells;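 also: PAI-1 protein level measured by ELISA 24 h after dosing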
# [10] = read-out: Monocyte Chemoattractant Protein-1 (MCP1), CCL2 (gene 6347); assay: BSK_hDFCGF_MCP1: BioMAP Diversity Plus: hDFCGF Assay for Monocyte Chemoattractant Protein-1 (MCP1) Biomarker Activity (AID 2284285); conditions: primary human foreskin fibroblasts
# How it was run: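 Human foreskin fibroblasts (hDFCGF system) were exposed to compound and secreted MCP-1 was measured by ELISA after 24 hours. Activity was fitted relative to DMSO. Cytotoxicity was checked by SRB total-protein staining in parallel cultures.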
# [11] = read-out: Vascular cell adhesion molecule 1 (VCAM1), VCAM1 (gene 7412); assay: BSK_IMphg_VCAM1: BioMAP Diversity Plus: IMphg Assay for Vascular cell adhesion molecule 1 (VCAM1) Biomarker Activity (AID 2284286); conditions: primary human endothelial cells with macrophages
# How it was run: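 Human venular endothelial cells co-cultured with macrophages; VCAM-1 quantified by ELISA 24 h after dosing, fitted in the positive direction against DMSO. Cytotoxicity was checked in parallel cultures by SRB total-protein staining (0.1% SRB after 10% TCA fixation, 560 nm).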
# [12] = read-out: Intercellular Adhesion Molecule 1 (ICAM1), ICAM1 (gene 3383); assay: BSK_hDFCGF_ICAM1: BioMAP Diversity Plus: hDFCGF Assay for Intercellular Adhesion Molecule 1 (ICAM1) Biomarker Activity (AID 2284287); conditions: primary human foreskin fibroblasts
# How it was run: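 Primary human foreskin fibroblasts (hDFCGF system) dosed with chemical; ICAM-1 quantified by ELISA at 24 h relative to DMSO. Parallel SRB total-protein staining to assess overt cytotoxicity.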
# [13] = read-out: CD40, CD40 (gene 958); assay: BSK_IMphg_CD40: BioMAP Diversity Plus: IMphg Assay for CD40 Biomarker Activity (AID 2284288); conditions: primary human endothelial cells with macrophages
# How it was run: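 Venular endothelial cells co-cultured with macrophages (human primary), CD40 measured by ELISA 24 h after dosing. Positive-direction fit vs DMSO baseline; cytotoxicity tracked by SRB total-protein staining in parallel cultures.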
# [14] = read-out: TIMP metallopeptidase inhibitor 2 (TIMP2), TIMP2 (gene 7077); assay: BSK_hDFCGF_TIMP2: BioMAP Diversity Plus: hDFCGF Assay for TIMP metallopeptidase inhibitor 2 (TIMP2) Biomarker Activity (AID 2284289); conditions: primary human foreskin fibroblasts
# How it was run: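 Primary human foreskin fibroblasts in the hDFCGF system, dosed for 24 h; TIMP-2 level measured by ELISA, fitted in the positive direction against DMSO; cytotoxicity checked in parallel by sulforhodamine B total protein staining.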
# [15] = read-out: Interleukin-1 alpha (IL1a), IL1A (gene 3552); assay: BSK_IMphg_IL1a: BioMAP Diversity Plus: IMphg Assay for Interleukin-1 alpha (IL1a) Biomarker Activity (AID 2284290); conditions: primary human endothelial cells with macrophages
# How it was run: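 Human venular endothelial cells co-cultured with macrophages, IMphg system. IL-1α is measured by ELISA 24 h after dosing and fitted in the positive direction against DMSO. Cytotoxicity is assessed by SRB staining of parallel cultures.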
# [16] = BSK_IMphg_SRB: Viability Assessment in the BioMAP Diversity Plus: IMphg Assay (AID 2284292); conditions: primary human endothelial cells with macrophages;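 also: measured one day after compound addition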
# How it was run: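 Human venular endothelial cells with macrophages, 24 h after chemical dosing; total protein by 0.1% SRB staining after 10% TCA fixation, read at 560 nm. Positive-direction fitting versus DMSO baseline.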
# [17] = read-out: Matrix Metallopeptidase 9 (MMP9), MMP9 (gene 4318); assay: BSK_BE3C_MMP9: BioMAP Diversity Plus: BE3C Assay for Matrix Metallopeptidase 9 (MMP9) Biomarker Activity (AID 2284283); conditions: primary human bronchial epithelial cells
# How it was run: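 Cells were dosed, incubated 24 h, then assayed for MMP-9 by ELISA; activity was fitted upward against DMSO. The system used human lung primary bronchial epithelial cells, with SRB total-protein staining run alongside for cytotoxicity.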
structure (smiles),measurement,setting,value
O=C(O)C(F)(F)C(F)(F)C(F)(F)C(F)(F)C(F)(F)C(F)(F)C(F)F,outcome,[1],inactive
same,outcome,[2],inactive
same,AC50,[3],30 µM (active) and 21.7 µM (active) and 32.1 µM (active)
same,outcome,[4],inactive
same,outcome,[5],inactive
same,outcome,[6],inactive
same,outcome,[7],inactive
same,outcome,[8],inactive
same,outcome,[9],inactive
same,outcome,[10],inactive
same,outcome,[11],inactive
same,outcome,[12],inactive
same,outcome,[13],inactive
same,AC50,[14],957 nM (active)
same,outcome,[14],inactive
C=C(C)C(=O)OCC(F)(F)C(F)(F)C(F)(F)C(F)F,outcome,[1],inactive
same,outcome,[2],inactive
same,outcome,[3],inactive
same,outcome,[4],inactive
same,outcome,[5],inactive
same,outcome,[6],inactive
same,outcome,[7],inactive
same,outcome,[8],inactive
same,outcome,[9],inactive
same,outcome,[10],inactive
same,outcome,[11],inactive
same,outcome,[12],inactive
same,outcome,[13],inactive
same,outcome,[14],inactive
O=C(O)CCC(F)(F)C(F)(F)C(F)(F)F,outcome,[1],inactive
same,outcome,[2],inactive
same,outcome,[3],inactive
same,outcome,[4],inactive
same,outcome,[5],inactive
same,outcome,[6],inactive
same,outcome,[7],inactive
same,outcome,[8],inactive
same,outcome,[9],inactive
same,outcome,[10],inactive
same,outcome,[11],inactive
same,outcome,[12],inactive
same,AC50,[13],220 nM (active)
same,outcome,[13],inactive
same,outcome,[14],inactive
same,outcome,[15],inactive
OCCCCC(F)(F)C(F)(F)C(F)(F)C(F)(F)F,outcome,[1],inactive
same,outcome,[2],inactive
same,outcome,[3],inactive
same,outcome,[4],inactive
same,outcome,[5],inactive
same,outcome,[6],inactive
same,outcome,[7],inactive
same,outcome,[8],inactive
same,outcome,[9],inactive
same,outcome,[10],inactive
same,outcome,[11],inactive
same,outcome,[12],inactive
same,outcome,[13],inactive
same,outcome,[14],inactive
same,outcome,[16],inactive
CCN=C1C=CC(=C(c2ccc(N(CC)CC)cc2)c2ccc(N(CC)CC)cc2)c2ccccc21,AC50,[4],3.19 µM (active) and 2.57 µM (active)
same,AC50,[5],2.7 µM (active) and 2.3 µM (active)
same,AC50,[6],4.21 µM (active) and 3.7 µM (active)
same,outcome,[7],inactive
same,AC50,[8],1.61 µM (active) and 1.51 µM (active)
same,AC50,[9],5.67 µM (active) and 5.38 µM (active)
same,AC50,[10],1.63 µM (active) and 1.44 µM (active)
same,AC50,[12],1.9 µM (active) and 1.77 µM (active)
same,AC50,[14],677 nM (active) and 195 nM (active)
NCC(F)(F)C(F)(F)C(F)(F)C(F)(F)C(F)(F)C(F)(F)F,outcome,[1],inactive
same,outcome,[2],inactive
same,outcome,[3],inactive
same,outcome,[4],inactive
same,outcome,[5],inactive
same,outcome,[6],inactive
same,outcome,[7],inactive
same,outcome,[8],inactive
same,outcome,[17],inactive
same,outcome,[9],inactive
same,outcome,[10],inactive
same,outcome,[11],inactive
same,outcome,[12],inactive
same,outcome,[13],inactive
same,outcome,[14],inactive
same,outcome,[16],inactive
OCC(F)(F)C(F)(F)C(F)(F)C(F)(F)C(F)(F)C(F)(F)CO,outcome,[1],inactive
same,outcome,[2],inactive
same,outcome,[3],inactive
same,outcome,[4],inactive
same,outcome,[5],inactive
same,outcome,[6],inactive
same,outcome,[7],inactive
same,outcome,[8],inactive
same,outcome,[9],inactive
same,outcome,[10],inactive
same,outcome,[11],inactive
same,outcome,[12],inactive
same,outcome,[13],inactive
same,outcome,[14],inactive
COC(F)(C(F)F)C(F)(F)F (centres undefined),outcome,[1],inactive
same,outcome,[2],inactive
same,outcome,[3],inactive
same,outcome,[4],inactive
same,outcome,[5],inactive
same,outcome,[6],inactive
same,outcome,[7],inactive
same,outcome,[8],inactive
same,outcome,[9],inactive
same,outcome,[10],inactive
same,outcome,[11],inactive
same,outcome,[12],inactive
same,outcome,[13],inactive
same,outcome,[14],inactive
O=C(F)C1(F)C(F)(F)C(F)(F)C(F)(F)C(F)(F)C1(F)F,outcome,[1],inactive
same,outcome,[2],inactive
same,outcome,[3],inactive
same,outcome,[4],inactive
same,outcome,[5],inactive
same,outcome,[6],inactive
same,outcome,[7],inactive
same,outcome,[8],inactive
same,outcome,[9],inactive
same,outcome,[10],inactive
same,outcome,[11],inactive
same,outcome,[12],inactive
same,outcome,[13],inactive
same,outcome,[14],inactive
NCC(F)(F)C(F)(F)C(F)(F)C(F)(F)C(F)(F)C(F)(F)C(F)(F)C(F)(F)F,outcome,[1],inactive
same,outcome,[2],inactive
same,outcome,[3],inactive
same,outcome,[4],inactive
same,outcome,[5],inactive
same,outcome,[6],inactive
same,outcome,[7],inactive
same,outcome,[8],inactive
same,outcome,[9],inactive
same,outcome,[10],inactive
same,outcome,[11],inactive
same,outcome,[12],inactive
same,outcome,[13],inactive
same,outcome,[14],inactive
CO[Si](C)(CCC(F)(F)C(F)(F)C(F)(F)C(F)(F)C(F)(F)C(F)(F)F)OC,outcome,[1],inactive
same,outcome,[2],inactive
same,outcome,[3],inactive
same,outcome,[4],inactive
same,outcome,[5],inactive
same,outcome,[6],inactive
same,outcome,[7],inactive
same,outcome,[8],inactive
same,outcome,[9],inactive
same,outcome,[10],inactive
same,outcome,[11],inactive
same,outcome,[12],inactive
same,outcome,[13],inactive
same,outcome,[14],inactive
OCC(F)(F)C(F)(F)C(F)(F)C(F)(F)C(F)(F)C(F)(F)C(F)(F)C(F)(F)CO,AC50,[1],26.2 µM (active) and 30 µM (active)
same,outcome,[2],inactive
same,AC50,[3],48.8 µM (active) and 48.9 µM (active)
same,AC50,[4],44.7 µM (active) and 40.3 µM (active)
same,AC50,[5],39.6 µM (active) and 31.6 µM (active)
same,AC50,[6],19.7 µM (active) and 5.95 µM (active)
same,AC50,[7],30 µM (active) and 25.2 µM (active)
same,outcome,[8],inactive
same,outcome,[9],inactive
same,AC50,[10],51 µM (active) and 42.3 µM (active)
same,AC50,[11],51.5 µM (active) and 54.6 µM (active)
same,AC50,[12],54.5 µM (active) and 46.2 µM (active)
same,AC50,[13],46.5 µM (active) and 41.2 µM (active)
same,outcome,[14],inactive
